Laboratory results taken from ChEMBL document CHEMBL1157539, “Thousands of chemical starting points for antimalarial lead identification” (Nature, 2010).

System: HepG2
Assay: GSK_TCMDC: Percent inhibition of human HepG2 cell line. Test compounds present at 10uM.
Assay type: functional

Question: For `CCC(=O)Nc1ccc(C(O)CN2CCC3(C=Cc4ccccc4O3)CC2)cc1` (stereo not given), which Inhibition is on record?
Answer: 48%

Question: How did the Inhibition turn out when `COc1cccc(-c2ccc(NC(=O)C3CCCN(Cc4cccc(OC)c4O)C3)cc2)c1` (stereo not given) was run?
Answer: 13%

Question: For `CCC1N=C(N)N=C(N)N1OCc1cccc2ccccc12` (stereo not given), which Inhibition is on record?
Answer: 66%

Question: For `COc1cc(NC(=O)/C=C/c2cc(F)cc(F)c2F)cc(OCCN2CCC3(CC2)OCCO3)c1.O=C(O)C(=O)O`, which Inhibition is on record?
Answer: 17%

Question: `Cc1ccc(C(NC(=O)c2ccccc2)c2ccc3cccnc3c2O)cc1` (stereo not given) was tested. Which Inhibition did it give?
Answer: 53%

Question: How did the Inhibition turn out when `CCCOC(=O)C1=C(C)NC2=C(C(=O)CC(c3ccc(OC)c(OC)c3)C2)C1c1cccc(O)c1` (stereo not given) was run?
Answer: 0%

Question: With `CCOc1cc(C)ccc1C1CCN(CCN2CCC(CNC(=O)c3ccc(-c4ccc(C(F)(F)F)cc4)cc3)CC2)CC1` as the compound, how does the Inhibition read?
Answer: 53%

Question: How did the Inhibition turn out when `O=C(Nc1ccc(-c2cncc(NCCCN3CCCC3)c2)cc1)c1ccccc1` was run?
Answer: 0%

Question: With `CC(C)(C)Oc1ccc(NC(=O)c2ccccc2O)cc1` as the compound, how does the Inhibition read?
Answer: 4%

Question: Which Inhibition does the source give for `Cc1ccc(NC(=O)c2ccc3ncccc3c2)cc1OC1CCN(Cc2ccsc2)C1.O=C(O)C(F)(F)F` (stereo not given) here?
Answer: 5%

Question: `CN(C)CCCOc1ccc(CN2CC[C@H](NC(=O)c3ccc(Cl)c(Cl)c3)C2)cc1Cl.O=C(O)C(F)(F)F` was tested. Which Inhibition did it give?
Answer: 65%

Question: How did the Inhibition turn out when `NS(=O)(=O)c1ccc(CNC(=O)c2cnc3c(O)cccc3c2Nc2cccc(NC(=O)c3ccc(Cl)c(Cl)c3)c2)cc1.O=C(O)C(F)(F)F` was run?
Answer: 56%

Question: How did the Inhibition turn out when `C[C@H](Cc1ccc(S(=O)(=O)c2ccc(C[C@@H](C)NC[C@H](O)c3cccc(Cl)c3)cc2)cc1)NC[C@H](O)c1cccc(Cl)c1.Cl` was run?
Answer: 100%

Question: Which Inhibition does the source give for `COc1ccc2c(NN=Cc3cccc(Cl)c3)ccnc2c1` here?
Answer: 32%

Question: `CCCCCCN1CCC(NCc2cccc(C#N)c2)CC1.O=C(O)C(F)(F)F` was tested. Which Inhibition did it give?
Answer: 5%

Question: With `O=[N+]([O-])c1ccc(C=NNc2nc3ccccc3[nH]2)cc1` as the compound, how does the Inhibition read?
Answer: 11%

Question: With `Cc1nc(C)c(-c2ccc(C(F)(F)F)cc2)c(O)c1Br` as the compound, how does the Inhibition read?
Answer: 0%

Question: How did the Inhibition turn out when `CCN(CC)CCN(Cc1ccc(-c2ccc(C(F)(F)F)cc2)cc1)C(=O)Cn1c(CCc2ccc(F)c(F)c2F)nc(=O)c2ccccc21.O=C(O)C(O)C(O)C(=O)O` was run?
Answer: 38%

Question: `O=C(Nc1ccc(C(=O)N2CCN(CCN3CCN(c4cccc(C(F)(F)F)c4)CC3)CC2)cc1)c1ccc(C(F)(F)F)cc1` was tested. Which Inhibition did it give?
Answer: 39%

Question: Which Inhibition does the source give for `COc1cccc(-c2cccc(-c3ccc(NC(=O)c4ccc([N+](=O)[O-])o4)cc3)n2)c1` here?
Answer: 98%

Question: For `C[C@@H](N)C#Cc1cc2c(Nc3ccc(OCc4cccc(F)c4)c(Cl)c3)ncnc2s1.O=CO`, which Inhibition is on record?
Answer: 17%

Question: With `CCCN1CCN(c2cc(NCC)c3c4c(onc24)-c2ccccc2C3=O)CC1` as the compound, how does the Inhibition read?
Answer: 4%

Question: How did the Inhibition turn out when `NC(=O)c1sc(-n2cnc3ccccc32)cc1OCc1ccccc1[N+](=O)[O-]` was run?
Answer: 10%

Question: How did the Inhibition turn out when `COc1cc2nc(Nc3ccc4c(cnn4Cc4ccccc4)c3)nc(Nc3ccc4c(cnn4Cc4ccccc4)c3)c2cc1OC` was run?
Answer: 4%

Question: Which Inhibition does the source give for `Cc1ccc2c(=NN=Cc3ccc(N(C)C)cc3)cc(C)[nH]c2c1` here?
Answer: 0%

Question: `Cc1cc(N2CCCC2)nc(Nc2ccc(NC(=O)COc3ccccc3)cc2)n1` was tested. Which Inhibition did it give?
Answer: 43%

Question: With `CC(C)CNCc1cccc(-c2cccc(CNC3CCN(Cc4ccccc4)CC3)c2)c1.O=C(O)C(F)(F)F` as the compound, how does the Inhibition read?
Answer: 32%

Question: Which Inhibition does the source give for `Cc1cccc2nc(-c3ccc(-c4ccc(CNCCNC(=O)c5ccnn5C)cc4)cc3)[nH]c12.O=C(O)C(F)(F)F` here?
Answer: 29%

Question: Which Inhibition does the source give for `Clc1ccc(Cl)c2[nH]c(CNCCCNc3nc4ccccc4[nH]3)cc12` here?
Answer: 88%

Question: How did the Inhibition turn out when `CN(C)c1ccc(C=C2SC(=O)N=C2Nc2ccccc2)cc1` was run?
Answer: 42%

Question: `COc1ccc2nccc(NC(=O)N3CCC(NCc4cc5c(F)ccc(F)c5[nH]4)CC3)c2n1.O=C(O)C(=O)O` was tested. Which Inhibition did it give?
Answer: 6%

Question: For `CCOc1ccccc1CNc1nccc(NCCc2cn(C)c3ccccc23)n1`, which Inhibition is on record?
Answer: 27%

Question: Which Inhibition does the source give for `Cc1ccc(C)c(Cn2ccc3nc(Cl)nc(Cl)c32)c1` here?
Answer: 0%

Question: How did the Inhibition turn out when `COc1ccc(-c2ccc(NC(=O)c3cccc(C#N)c3)cc2)cc1CN1CCC(O)CC1.O=C(O)C(F)(F)F` was run?
Answer: 21%

Question: How did the Inhibition turn out when `O=C(Nc1cccc(-c2ccc(-c3nc4cc(F)ccc4[nH]3)cc2)c1)Nc1ccc(F)c(F)c1F` was run?
Answer: 53%

Question: `COc1ccc(CNc2ccnc(-n3cnc4cc(C)c(C)cc43)n2)cc1Cl.O=C(O)C(F)(F)F` was tested. Which Inhibition did it give?
Answer: 6%

Question: With `Oc1ccc2[nH]cc(C3CCN(CCCNCc4ccc(-c5ccccc5)cc4)CC3)c2c1` as the compound, how does the Inhibition read?
Answer: 22%

Question: Which Inhibition does the source give for `CCOc1ccccc1C1CCN(CCCCNC(=O)c2ccc(NC(=O)c3ccc(Cl)cc3)cc2)CC1` here?
Answer: 13%

Question: `CCCc1cc(OC)c(CC2c3cc(O)c(C)cc3CCN2C)cc1OC.Cl` (stereo not given) was tested. Which Inhibition did it give?
Answer: 32%

Question: How did the Inhibition turn out when `N#CC(c1cccc(Cl)c1)c1ccc2c(C(F)(F)F)cc(C(F)(F)F)nc2n1` (stereo not given) was run?
Answer: 52%
